Bioassay records deposited in PubChem by National Center for Advancing Translational Sciences (NCATS).
In the library only some 7.8% were active in any assay of this set; here they are far more common.
HCMV inh = human cytomegalovirus inhibition; HFF cells, HCMV-luciferase reporter, 72 h; active compounds read low; activity change, negative = inhibition, % at 57.5 µM; 4.5% of 410,000 active; AID 1259415; in the data active = activity change below about -60%; inconclusive = no clear call, values can overlap the other calls; inactive = above about -39%
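Human foreskin fibroblasts infected with luciferase-reporter HCMV at MOI 1 PFU/cell, compounds at two doses. Luciferase measured 72 h post infection; normalized to buffer-only basal and Salinomycin (10uM) controls.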
Lassa entry inh = blocks Lassa virus binding to or entry into cells; Lassa virus pseudotype entry inhibition, cell reporter; Potency, µM (highest dose often 37.9 µM), usual class: inhibitors; 1.2% of 300,000 active; AID 540256; calls by dose curve; tested in HEK293 cells; note: nearly all actives have a fitted effect of over 50% in size
Vaccinia Venus = inhibitors of vaccinia virus (Venus reporter) | Vaccinia virus Venus reporter expression, fluorescence | Potency, µM (titrated, usually from 36.5 µM), usual class: inhibitors | 0.46% of 330,000 active; calls by dose curve; tested in A549 cells; note: nearly all actives have a fitted effect of over 30% in size
Vaccinia mCherry = vaccinia inhibition (mCherry reporter); Vaccinia virus mCherry reporter infection, fluorescence; Potency, µM (highest dose often 36.5 µM), actives largely listed as inhibitors; 0.63% of 310,000 active; AID 720579; calls by dose curve; tested in A549 cells; note: nearly all actives have a fitted effect of over 35% in size
Marburg entry inh = inhibitors of Marburg virus binding or cell entry; 1.8% of 300,000 active; Marburg virus pseudotyped entry inhibition, cell reporter; Potency, µM (series often up to 37.8 µM), actives largely listed as inhibitors; AID 540276; calls by dose curve; tested in HEK293 cells
HCV inhibitor = inhibitors of hepatitis C virus infection. Huh7.5.1 HCVcc-Cre infection, luciferase reporter, 44 h. Potency, µM (top dose mostly 41.8 µM), actives largely listed as inhibitors. 3.4% of 340,000 active. AID 651820; active = well fitted inhibition curve with a large enough effect; inconclusive = small, poorly fitted or top-dose-only effect, or another doubt; inactive = no such curve, though single readings can be large or run the other way
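After 44 h co-culture of compound, cells and HCVcc-Cre (~0.5 moi), substrate is added for 15 min at room temperature and luciferase measured over 15 sec. Cells were seeded at 1,000/well and pre-cultured 4 h.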
A number is an active result; . = inactive; ? = inconclusive; / = no result shown.

SMILES | HCMV inh | Lassa entry inh | Vaccinia Venus | Vaccinia mCherry | Marburg entry inh | HCV inhibitor
CCc1ccccc1NC(=O)CN1C(=O)c2ccccc2Sc2ncccc21 | . | . | . | . | / | /
Cc1ccc(OCc2nnc(SCc3cc(=O)[nH]c4ccccc34)n2-c2ccccc2)cc1 | . | ? | 10µM | ? | ? | .
Cc1cc(/C=C\c2ccc3cc(N(C)C)ccc3[n+]2C)c(C)n1-c1ccccc1 | / | / | . | . | / | 1µM
COc1ccc(/C=N\NC(=O)c2ccccc2OC)cc1COc1c(F)c(F)c(F)c(F)c1F | . | . | . | . | ? | ?
Cc1cc(C)c2nc(N(CCCN(C)C)C(=O)c3ccc(S(=O)(=O)N4CCCCCC4)cc3)sc2c1 | ? | ? | ? | . | ? | 11µM
COc1ccc(Cl)c2sc(N(Cc3cccnc3)C(C)=O)nc12 | . | ? | . | . | . | 12.6µM
COC(=O)C1=C(C)NC(C)=C(C(=O)OCCCN2CCC(c3ccccc3)(c3ccccc3)CC2)C1c1cccc([N+](=O)[O-])c1 (stereo not drawn) | / | / | . | . | / | /
COc1ccc(/C=N/n2c(N)c(S(=O)(=O)c3cccs3)c3nc4ccccc4nc32)cc1OC | -88.0 | . | / | / | ? | .
COc1ccc(CN2C(=O)N(c3ccc(C)cc3)C(=O)C2CC(=O)Nc2ccccc2)cc1OC (stereo not drawn) | . | . | . | . | . | /
O=C(/C=C/c1ccccc1)N1CCN(Cc2cc(=O)n3nc(-c4ccccc4Cl)sc3n2)CC1 | . | . | . | ? | / | /
COc1cc(NC(=O)Nc2nc(C(N)C(C)C)cs2)cc(OC)c1OC (stereo not drawn) | . | / | . | . | / | /
COC1=C(CC=C(C)C)C2=C(CCC(=O)O2)CC1 | / | / | / | / | . | /
Nc1nc(-c2ccccc2)cc(N2CCCCC2)n1 | -62.7 | ? | ? | . | ? | .
CCN(C[C@H]1N[C@@](Cc2ccccc2)(C(=O)OC)[C@H]2C(=O)N(C)C(=O)[C@@H]12)S(=O)(=O)c1ccccc1 | . | / | . | . | / | .
Cc1ccc(/C=[N+](\[O-])c2ccccc2C)o1 | -98 | / | / | / | / | .
CC(=C\c1ccccc1)/C=C1/SC(=S)N(CCCC(=O)O)C1=O | -82 | ? | . | . | ? | .
COc1cc(/C=N/NC(=O)c2ccc(-c3ccccc3)cc2)cc(OC)c1OC | ? | . | ? | 5.6µM | . | .
O=C(Nc1ccc2c(c1)CCCN2C(=O)c1cccs1)c1ccccc1Cl | -67 | ? | . | . | / | /
COc1ccc(-c2cccc3c2OC(CNC(=O)c2ccccc2-n2cccn2)C3)nn1 (stereo not drawn) | / | / | . | . | / | /
CCc1ccc(NC(=O)CSc2nccn2-c2ccc(OC)cc2)cc1 | -99.6 | . | . | . | / | /
CC1CCN(c2ccc(-c3cccc(NS(=O)(=O)c4ccc(F)cc4F)c3)nn2)CC1 | -99.8 | . | . | . | / | /
Cc1cccc2c1Sc1ccc(Cl)cc1CC2N1CCNCC1 (stereo not drawn) | / | / | / | / | / | 12.6µM
CC(C)(C)OC(=O)COc1cc(OCC(=O)OC(C)(C)C)c2c(=O)cc(-c3ccccc3)oc2c1 | . | ? | 11µM | ? | ? | 10µM
COCCn1c(-c2cc(OC)c(OC)c(OC)c2)nc2oc3ccccc3c(=O)c2c1=O | -65 | 5.8µM | / | / | ? | ?
C[C@H](O)CON1C(=O)c2ccccc2C1=O | / | / | / | / | . | /
SMILES | HCMV inh | Lassa entry inh | Vaccinia Venus | Vaccinia mCherry | Marburg entry inh | HCV inhibitor
COc1ccccc1NC1=C(NC(C)=O)C(=O)c2ccccc2C1=O | -66 | / | / | / | / | ?
CCC[C@H]1COCCS(=O)(=O)N1Cc1cccc(F)c1 | / | / | . | . | / | /
CCN(C(=O)CSc1nc2ccccc2n1CC(=O)N1CCCC(C)C1)c1ccccc1 (stereo not drawn) | . | . | . | . | / | /
COc1cc(=O)n2c(c1C(=O)NC(C)c1ccco1)CCN(C(=O)c1ccc(F)cc1Cl)CC2 (stereo not drawn) | / | / | . | . | / | /
CCOc1ccc(C(=O)c2ccc(OC)c(O)c2O)cc1 | / | / | . | . | / | /
Cc1ccc(NC(=O)COC(=O)c2ccc(OC(F)F)cc2)cc1S(=O)(=O)N1CCCCC1 | . | / | / | / | / | .
COc1ccc2cc3cc(C(=O)Nc4cc(OC)c(OC)c(OC)c4)oc3nc2c1 | . | ? | / | / | . | ?
COc1ccc(C(=O)CC(Nc2ccc([N+](=O)[O-])cc2)c2ccc(Cl)cc2)cc1 (stereo not drawn) | -88 | ? | / | / | ? | ?
Cc1cccc(CN2CCN(c3ccc(Cl)cc3)CC2)c1 | . | / | . | . | / | .
c1coc(CNc2c3c(nc4ccccc24)CCC3)c1 | -69 | . | / | / | ? | ?
CC(OC(=O)c1c2c(nc3ccccc13)/C(=C\c1ccc3c(c1)OCO3)CCC2)C(=O)Nc1ccc(S(N)(=O)=O)cc1 (stereo not drawn) | / | ? | . | . | ? | ?
CCOC(=O)c1ccc(NC(=O)c2cccc(S(=O)(=O)N3c4ccccc4CC3C)c2)s1 (stereo not drawn) | -69.4 | ? | ? | ? | ? | ?
